Rows were chosen to be rich in hits. Some 11% of all compounds tested hit in one or more screens of this group.
ALDH1A1 block – blocks purified human ALDH1A1 activity; Purified ALDH1A1, NADH fluorescence, propionaldehyde substrate; Potency, µM (top dose mostly 75.3 µM), inactives show at the highest dose activity, negative = inhibition, most hits filed as inhibitors; 220,000 tested, 7.3% active; active = well fitted inhibition curve with a large enough effect, not every such curve was filed as active; inconclusive = small, poorly fitted or top-dose-only effect, or another doubt; inactive = no such curve, though single readings can be large or run the other way;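 also: potency is read from the fitted curve at half-maximal effect; plate controls were no enzyme wells and a reference inhibitor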
Target sequence (P00352 whole entry, looked up): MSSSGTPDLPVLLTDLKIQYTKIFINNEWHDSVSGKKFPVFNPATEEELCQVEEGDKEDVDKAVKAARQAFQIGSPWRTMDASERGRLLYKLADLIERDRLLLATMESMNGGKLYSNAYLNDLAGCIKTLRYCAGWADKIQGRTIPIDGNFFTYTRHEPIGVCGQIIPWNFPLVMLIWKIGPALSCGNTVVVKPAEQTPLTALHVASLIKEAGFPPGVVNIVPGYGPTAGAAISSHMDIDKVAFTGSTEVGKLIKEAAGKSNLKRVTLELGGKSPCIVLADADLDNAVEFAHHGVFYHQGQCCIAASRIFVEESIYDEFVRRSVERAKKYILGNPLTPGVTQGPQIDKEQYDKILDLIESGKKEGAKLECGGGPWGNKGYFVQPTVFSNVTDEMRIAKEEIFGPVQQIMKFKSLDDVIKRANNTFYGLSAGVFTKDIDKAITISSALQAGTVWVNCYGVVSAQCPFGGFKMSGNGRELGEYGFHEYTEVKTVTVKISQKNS
IMPase inh – membrane-permeable compound that blocks inositol monophosphatase; AID 901; inhibition (IP1 accumulation), % at 46.1 µM; CHO-M1 cells, IP1 accumulation, HTRF TR-FRET ratio; 120,000 tested, under 10 active; active = well fitted curve in the direction sought with a large enough effect in the signal ratio, not every such curve was filed as active; inconclusive = small, poorly fitted or top-dose-only effect, or a change in a side signal; inactive = no such curve, though single readings can be large or run the other way; the % refers to the signal ratio;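 also: cells stimulated with carbachol in lithium chloride buffer; plate controls were DMSO basal wells for no effect and reference inhibitor wells for full effect; higher means more IMPase inhibition seen as more IP1 and lower FRET ratio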
Target sequence (P97697 whole entry, looked up): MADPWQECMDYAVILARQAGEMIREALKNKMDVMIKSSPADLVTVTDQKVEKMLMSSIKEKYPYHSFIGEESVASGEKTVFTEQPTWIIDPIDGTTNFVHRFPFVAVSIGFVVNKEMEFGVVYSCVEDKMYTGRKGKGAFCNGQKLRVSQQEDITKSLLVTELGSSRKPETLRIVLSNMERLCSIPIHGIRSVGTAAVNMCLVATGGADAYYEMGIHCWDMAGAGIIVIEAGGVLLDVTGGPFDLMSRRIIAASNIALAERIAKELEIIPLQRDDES
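In this qHTS, compounds (final up to 46 uM) act on CHO-M1 cells that are then activated through the M1 receptor with carbachol, in pH 7.4 buffer containing 50 mM LiCl, for 30 min. IP1 accumulation is quantified by the IP-One immunoassay.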
HPGD block – inhibitors of human 15-hydroxyprostaglandin dehydrogenase (HPGD) | P15428 | 150,000 tested, 4.3% active | Potency, µM, without a hit: top-dose activity change, negative = inhibition, hits mostly inhibitors | purified HPGD, NADH fluorescence kinetic, PGE2 substrate; active = well fitted inhibition curve with a large enough effect, not every such curve was filed as active; inconclusive = small, poorly fitted or top-dose-only effect, or another doubt; inactive = no such curve, though single readings can be large or run the other way; also: potency is read from the fitted curve at half-maximal effect
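20 nM HPGD preincubated 15 min at room temperature with compound in 50 mM Tris-HCl pH 8, 0.01% Tween 20. Started with 1 mM NAD+ and 30 uM prostaglandin E2; NADH fluorescence (360/450 nm) read 5 times over 30-s intervals, last minus first.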
PNC inhibitor – blocks assembly of the perinucleolar compartment; PC3M PTB-GFP, PNC prevalence imaging, 16 h; stronger effect = lower value; activity change (PNC), negative = inhibition, % at 10 µM; 140,000 tested, 3.1% active; AID 2417;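 active = readout at or below -70, meaning at least 70% loss of cells showing the perinucleolar compartment, a nuclear body marking cancer cells; inconclusive = readout between -30 and a set limit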;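 also: plate controls were DMSO wells for no effect and camptothecin positive control wells for full effect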
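Read-out is percentage of cells bearing a perinucleolar compartment, from automated 20x imaging of fixed, Hoechst-stained PC3M PTB-GFP cells. Cells were seeded 4 h, then exposed 16 h to compound (23 nl of library stock) in duplicate plates.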
IMPase Li inh – cell-permeable IMPase inhibitors with lithium potentiation. CHO-M1 cells, IP1 TR-FRET (IP-One), carbachol + lithium. Potency, µM (titrated, usually from 59.4 µM), for inactives: at the top dose activity, negative = IMPase inhibition, most hits filed as inhibitors. 210,000 tested, 0.35% active. AID 1457;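 also: IP1 builds up when IMPase is blocked and the TR-FRET signal falls; potency is read from the fitted curve at half-maximal effect; plate controls were basal vehicle for no effect and high inhibitor control for full effect; nearly all actives have a fitted effect of over 50% in size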
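CHO cells stably expressing M1 receptor (2000/well, cultured 16–30 h) treated 30 min at 37C with compound plus low lithium. Cytosolic IP1 by TR-FRET (665/620 ratio and 620 channel) after 10 min lysis; AC50 by Hill fit.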
12-hLO inh – inhibitors of human 12-lipoxygenase (ALOX12); P18054; purified 12-hLO, xylenol orange hydroperoxide absorbance; Potency, µM (series often up to 57.1 µM), without a hit: at the highest dose activity change, negative = inhibition, most hits filed as inhibitors; 150,000 tested, 0.12% active; also: potency is read from the fitted curve at half-maximal effect; nearly all actives have a fitted effect of over 55% in size
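150 nM 12hLO, 25 mM Hepes pH 7.0 + 0.01% Triton X-100; cpd preinc 15 min RT; 40 uM arachidonic acid, 30 min RT; Fe-XO 30 min; A573/A405 ratio as read-out.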
* = called active by the depositor; [ ] = another dose, or the depositor's remark. Unless noted, calls follow the shape of the dose curve; as a rule, active = well fitted curve in the direction sought with a large enough effect; inconclusive = small, poorly fitted or top-dose-only effect, or another doubt; inactive = no such curve, though single readings can be large; an effect the other way counts as inactive or inconclusive. Unless noted, % is scaled to controls: 0 for no effect and ±100 for the full control effect.

`O=C(CSc1ncn(-c2ccccc2)n1)c1cccs1` gave ALDH1A1 block inconclusive, IMPase inh 7, HPGD block 8.9µM*, PNC inhibitor -16, IMPase Li inh 17%[38.3 µM] and 12-hLO inh -5%.
`O=C(c1cc2cc(Br)ccc2o1)N1CCCCC1` gave ALDH1A1 block 22µM* and IMPase Li inh 1%.
Screening COc1ccc(OC)c(NC(=O)CSc2nnc(CNC(=O)COc3ccc(Cl)cc3)o2)c1 returned ALDH1A1 block 20µM*, IMPase inh -1, HPGD block -14%, PNC inhibitor inconclusive, IMPase Li inh 25%[38.3 µM] and 12-hLO inh -16%.
Screening CCCCCCCCCC[Si](C)(C)CCC(=O)NC(Cc1ccc(C)cc1)c1ccccc1 (stereo not given) returned ALDH1A1 block 5%, HPGD block -7% and IMPase Li inh 9%.
NC(=O)C1CCN(CC(=O)NC2CCCc3ccccc32)CC1 (stereo not given) was read as ALDH1A1 block 14% and IMPase Li inh 1%.
For CN=C(NC#N)Nc1ccc(C2=NNC(=O)C[C@@H]2C)cc1 the results were ALDH1A1 block inconclusive, IMPase inh 1, HPGD block -17%, IMPase Li inh 11% and 12-hLO inh 5%.
For Cn1cccc1/C=C1/SC(=S)N(CC(=O)O)C1=O the results were ALDH1A1 block 28µM* and IMPase Li inh 23%.
For Cc1ccc(C2=NN(S(C)(=O)=O)C(c3cccs3)C2)cc1 (stereo not given) the results were ALDH1A1 block -8%, IMPase inh 1, HPGD block -1%, PNC inhibitor 73, IMPase Li inh 2%[38.3 µM] and 12-hLO inh -2%.
`O=S(=O)(NCCSCc1ccc(Cl)cc1Cl)c1ccc2c(c1)OCCO2` gave ALDH1A1 block inconclusive, IMPase inh 0, HPGD block -3%, PNC inhibitor 17, IMPase Li inh 17%[38.3 µM] and 12-hLO inh -6%.
Screening COc1ccc(Cc2n[nH]c(=S)n2Cc2ccccc2)cc1Cl returned ALDH1A1 block 6% and IMPase Li inh -7%.
Screening O=C(CN1CCCCCC1)N1c2ccccc2C=Cc2ccccc21 returned ALDH1A1 block -6%, IMPase inh 18, HPGD block -7%, PNC inhibitor -106*, IMPase Li inh 59%[38.3 µM] and 12-hLO inh 3%.
Screening CCC1C(=O)N=C(SCC(=O)NC2CCCCC2)NC1=O (stereo not given) returned ALDH1A1 block 25µM* and IMPase Li inh 6%.
COc1cc(S(=O)(=O)N2CCN(C)CC2)c(OC)cc1Cl was read as ALDH1A1 block -5%, IMPase inh -5, HPGD block -7%, PNC inhibitor 31, IMPase Li inh 34%[38.3 µM] and 12-hLO inh 0%.
For COC(=O)c1ccc(C(NC(=O)OCc2ccccc2)/C(=C/[C@@H](C)C(=O)NCC2CC2)c2cccnc2)cc1 (stereo not given in full) the results were ALDH1A1 block -1%, HPGD block -2%, IMPase Li inh -5% and 12-hLO inh -2%.
Screening CCOC(=O)c1cc(C)sc1NC(=O)C(c1ccccc1)c1ccccc1 returned ALDH1A1 block 10%, HPGD block -29%, PNC inhibitor 9, IMPase Li inh -9% and 12-hLO inh -1%.
`O=C(NC(=S)NNS(=O)(=O)c1ccccc1)c1ccccc1[N+](=O)[O-]` gave ALDH1A1 block 28%, HPGD block 20µM*, PNC inhibitor 13, IMPase Li inh -3% and 12-hLO inh -4%.
For O=C1Nc2ccccc2C(O)(C(=O)NCc2ccco2)N1c1ccc(Cl)c(Cl)c1 (stereo not given) the results were ALDH1A1 block 25µM*, IMPase inh 1, HPGD block -22%, PNC inhibitor 1, IMPase Li inh -10%[38.3 µM] and 12-hLO inh -6%.
`Cc1ccc(O)c(-c2cc(C(F)(F)C(F)F)[nH]n2)c1` gave ALDH1A1 block 17%, IMPase inh 5, HPGD block 16µM*, PNC inhibitor -7, IMPase Li inh 12%[38.3 µM] and 12-hLO inh -20%.
Screening NC(=S)c1ccc[n+]([C@@H]2O[C@@H](COP(=O)([O-])OP(=O)(O)OC[C@H]3O[C@@H](n4cnc5c(N)ncnc54)[C@H](OP(=O)(O)O)[C@H]3O)C(O)C2O)c1 (stereo not given in full) returned ALDH1A1 block 28µM*, HPGD block inconclusive and IMPase Li inh -11%.
CC[C@H](C)N(C)C(=O)c1cc2ccccc2c(-c2ccccc2Cl)n1 was read as ALDH1A1 block -1%, IMPase inh 6, HPGD block 3%, IMPase Li inh 16% and 12-hLO inh -3%.
Screening Cc1sc2ncnc(N3CCC(C)CC3)c2c1C returned ALDH1A1 block 3%, IMPase inh 16, HPGD block 22µM*, PNC inhibitor -13, IMPase Li inh -5% and 12-hLO inh -1%.
O=C(CNC(=S)NC(=O)c1cccs1)c1ccccc1 was read as ALDH1A1 block 7.9µM*, HPGD block -18%, PNC inhibitor inconclusive, IMPase Li inh -2% and 12-hLO inh inconclusive.
For CN1C(=O)/C(=C/c2ccc(-c3ccccc3[N+](=O)[O-])o2)SC1=Nc1ccc(Cl)c(C(=O)O)c1 the results were ALDH1A1 block 13µM*, IMPase inh 0, HPGD block 14µM*, PNC inhibitor inconclusive, IMPase Li inh -1% and 12-hLO inh -3%.
`CCOC(=O)CNS(=O)(=O)c1ccc(C)cc1` gave ALDH1A1 block 12%, HPGD block -3%, PNC inhibitor -113*, IMPase Li inh -2% and 12-hLO inh -3%.
For O=C1C2C3C=CC(CC3)C2C(=O)N1c1ccccc1[N+](=O)[O-] (stereo not given) the results were ALDH1A1 block inconclusive and IMPase Li inh -6%.
For CCC1=Nc2cc(C(=O)NC3CCC(C)CC3)ccc2Sc2ccc(C)cc21 (stereo not given) the results were IMPase inh -5.
`COc1ccc(CN2CCN(C(=O)C3CC(=O)N(C4CCCCCC4)C3)CC2)c(OC)c1OC` (stereo not given) gave ALDH1A1 block 20µM*, IMPase inh -1, HPGD block -1%, PNC inhibitor 26, IMPase Li inh 7%[38.3 µM] and 12-hLO inh 0%.
